Results published in PubChem BioAssay (Tox21).
Records with an inconclusive call do not appear. Unmarked numbers belong to inactive results. Active and inactive are the calls of the source. The call rests on the fitted dose curve; in most records, active means well fitted cell-killing curve with a large enough effect in the repeat runs; inconclusive means weak or mixed curves; inactive means no such curve, though single readings can be large or run the other way.

Test: qHTS assay to identify small molecule agonists of the peroxisome proliferator-activated receptor delta (PPARd) signaling pathway - cell viability counter screen (AID 743211); further: nearly all actives have a fitted effect of over 55% in size
Details: PPARd-bla HEK293H viability, CellTiter-Glo luminescence, 17 h; series mostly up to 62.6 µM; activity change, negative = cytotoxicity: at the top concentration
Text: U.S. Tox21 Program National Center for Advancing Translational Sciences [NCATS] NIH Chemical Genomics Center [NCGC] U.S. Environmental Protection Agency [EPA] National Institutes of Environmental Health Sciences [NIEHS] National Toxicology Program [NTP] U.S. Food and Drug Administration [FDA] Tox21 Assay Overview: The peroxisome proliferator-activated receptors (PPARs) are lipid-activated transcription factors of the nuclear receptor superfamily with three distinct subtypes namely PPAR alpha, PPAR delta (PPARd) and PPAR gamma. All these subtypes heterodimerizes with Retinoid X receptor (RXR) and have different physiological functions. […] To identify the compounds that activate PPAR-delta signaling, GeneBLAzer PPAR delta UAS-bla HEK293H cell line (Invitrogen, Carlsbad, CA, USA) containing a beta-lactamase reporter gene under the control of an Upstream Activator Sequence (UAS) was used to screen the Tox21 compound library. The cytotoxicity of the Tox21 compound library against the PPARd-bla cell line was tested in parallel by measuring the cell viability using CellTiter-Glo assay (Promega, Madison, WI) in the same wells.
Tox21 Assay Protocol Summary: PPARd-bla cells were dispensed at 3000 cells/6uL/well in 1536-well black wall/clear bottom plates using a Multidrop Combi (Thermo Fisher Scientific, Waltham, MA) dispenser. After the assay plates were incubated at 37 C and 5% CO2 for 5 h, 23 nL of compounds dissolved in DMSO, positive controls or DMSO only was transferred to the assay plate by a Pintool station (Kalypsys, San Diego, CA). The assay plates were incubated at 37C for 17 h. After 1 uL of LiveBLAzerTM B/G FRET substrate was added using a Bioraptr Flying Reagent Dispenser (FRD) workstation (Beckman Coulter, Indianapolis, IN, USA), the plates were incubated at room temperature for 2 h, and fluorescence intensity was measured by an Envision plate reader (PerkinElmer, Shelton, CT). For cell viability readout that measures cytotoxicity, 3 ul/well of CellTiter-Glo reagent was added into the assay plates using a Bioraptr FRD. After 30 min incubation at room temperature, the luminescence intensity in the plates was measured using a ViewLux plate reader (PerkinElmer).
On the % scale 0 is the no-effect control and ±100 the full control effect; potency means the concentration at half of the fitted maximal effect.

SMILES	activity change, negative = cytotoxicity	Potency
Cc1ccc(N(CCO)CCO)cc1	16.6%	–
CC(C)N=C=NC(C)C	8.93%	–
CC(=O)OCC1=C(C(=O)O)N2C(=O)[C@@H](NC(=O)CSc3ccncc3)[C@H]2SC1	8.57%	–
CC(=O)Oc1cccc(O)c1	6.38%	–
CC1C(C)(C)C2=C(C(=O)CCC2)C1(C)C (stereo not given)	-1.36%	–
CC(C)(C(=O)c1cccnc1)c1cccnc1	2.52%	–
CCCCCCOC(=O)CCCCC	8.89%	–
CCN(CC)CC(=O)Nc1c(C)cccc1C(=O)OC	-3.54%	–
Nc1nc2ccc(OC(F)(F)F)cc2s1	2.49%	–
CC(=O)OCCC(C)CC(C)(C)C (stereo not given)	-2.5%	–
CC(C)C(=O)OCCOc1ccccc1	5.79%	–
CCCCCCC(CO)CCCC (stereo not given)	23.5%	–
O=C(O)CCC(=O)OC[C@@H](NC(=O)C(Cl)Cl)[C@H](O)c1ccc([N+](=O)[O-])cc1	-5.78%	–
C=C(C)C(=O)OCCC(F)(F)C(F)(F)C(F)(F)C(F)(F)C(F)(F)C(F)(F)F	7.11%	–
CC(C)(C)C(O)/C=C/c1ccc2c(c1)OCO2 (stereo not given)	0.247%	–
CC(C)C1CCC(C(=O)N[C@H](Cc2ccccc2)C(=O)O)CC1 (stereo not given in full)	0.31%	–
Cc1ccc(NC(=O)N(C)C)cc1NC(=O)N(C)C	-13.4%	–
CCN(CC)CCOC(=O)C(c1ccccc1)c1ccccc1	0.77%	–
O=C(O)c1cccc(C[C@@H]2COc3ccc(OCc4nc5cc(F)ccc5s4)cc3[C@@H]2O)c1	1.95%	–
CSSc1ccoc1C	3.74%	–

SMILES	activity change, negative = cytotoxicity	Potency
COc1ccc(N)c([N+](=O)[O-])c1	9.48%	–
Cc1ccc(S(=O)(=O)NC(=O)NC2CCCCC2)cc1	0.257%	–
CC1CCc2nccnc21 (stereo not given)	3.45%	–
CC(C)COC(=O)COc1cc(Cl)c(Cl)cc1Cl	-0.761%	–
CO[C@@H]1[C@@H](OC)[C@H](C)[C@@](O)(CC(=O)O)O[C@H]1[C@H](C)[C@H]1O[C@@]2(CC[C@@](C)([C@H]3CC[C@@](C)([C@@H]4O[C@@H]([C@H]5O[C@](C)(O)[C@H](C)C[C@@H]5C)C[C@@H]4OC4C[C@H](OC)[C@@H](OC)[C@H](C)O4)O3)O2)C[C@H](O)[C@H]1C (stereo not given in full)	–	2.98 µM (active)
CC1=C2[C@@H]([C@H](C)CC[C@H]2/C=C(\C)C(=O)O)[C@H](O)C1	4.34%	–
O=C(c1ccccc1)C1CCC1	1.32%	–
CCCCCCCCCCCSCC(=O)O	–	15.5 µM (active)
CCCCCCCCCCCCCCN(C)C	-3.31% [at 29.1 µM]	–
O=CNNC=O	-6.21% [at 81.1 µM]	–
Cc1ccc2c(c1)CCCN2	-13.7%	–
CCSC(=O)N(CC)CC	0.437%	–
CC(=O)C(=O)CC(C)C	4.37%	–
O=C(O)c1ccc(O)cc1O	-2.23% [at 81.1 µM]	–
O=C(O)CNC(=O)c1ccccc1I	7.34%	–
COC(CC(C)CCCC(C)(C)O)OC (stereo not given)	-4.54%	–
FC(F)(F)C(F)(F)C(F)(F)C(F)(F)CCI	5.45% [at 29.1 µM]	–
CCCCCCC(O)CCCCCCCCCCC(=O)OC (stereo not given)	-2.1%	–
CC(=O)OCC(=O)[C@@]1(OC(C)=O)[C@@H](C)C[C@H]2[C@@H]3C[C@H](F)C4=CC(=O)C=C[C@]4(C)[C@@]3(F)[C@@H](O)C[C@@]21C	-3.93%	–
CC[C@H]1OC(=O)[C@H](C)[C@@H](O[C@H]2C[C@@](C)(OC)[C@@H](O)[C@H](C)O2)[C@H](C)[C@@H](O[C@@H]2O[C@H](C)C[C@H](N(C)C)[C@H]2O)[C@](C)(O)C[C@@H](C)/C(=N\OCOCCOC)[C@H](C)[C@@H](O)[C@]1(C)O	1.85%	–
